In PubChem BioAssay AID1508637 (National Center for Advancing Translational Sciences (NCATS), 2021):
Inconclusive results are not listed. Calls of active or inactive are those of the source. Calls come from the whole dose curve; as a rule, active = well fitted inhibition curve with a large enough effect; inconclusive = small, poorly fitted or top-dose-only effect; inactive = flat fitted curve, though single readings scatter. Starred links: 1 amine or outer side, 2 acyl side, 3 side chain; linkers in the order of their positions; H or OH if unused. Non-standard residues stand in square brackets, D forms with d. Residues, ends and D or L forms follow the SMILES beside them. X1 = O=C([C@@H](CC(O)CCl)O[*:1])[*:2]; aIle = CC[C@@H](C)[C@H](N)C(=O)O; NMeV = CN[C@H](C(=O)O)C(C)C; NMeA = CN[C@@H](C)C(=O)O; βAla = NCCC(=O)O

Test: qHTS for characterization and localization of zebrafish homologs of the human ABCB1 multidrug transporter: empty vector transfected cells
Conditions: empty vector transfected control cells, CellTiter-Glo luminescence viability, 72 h
From the text: The zebrafish has emerged as a potential model to study the blood-brain barrier (BBB) given its similarities with mammalian systems. However, little information has been available with regard to homologous ATP-binding cassette transporters expressed at the zebrafish BBB. Two transporters that are highly expressed at the human BBB are P-glycoprotein (P-gp, encoded by the ABCB1 gene) and ABCG2 (encoded by the ABCG2 gene). In this study, we focus on characterization of P-gp homologs in the zebrafish, which has two genes that are homologous to human ABCB1 - abcb4 and abcb5. We generated stably-transfected cell lines to determine their substrate specificities. […] Zebrafish abcb4 also colocalized with claudin 5 expression in brain endothelial cells.
A high-throughput screen was performed as previously described on empty vector transfected cells, P-gp-overexpressing MDR-19 cells and cells transfected with full-length zebrafish abcb4 (ZF Abcb4) or abcb5 (ZF Abcb5). Briefly, cells were plated into 1536-well plates at a density of 500 cells/well in 5 uL media. P-gp substrate compounds (approximately 90) selected from our previous study were then added at varying concentrations using a 1536-head pin tool (Kalypsis, San Diego, CA) and plates were incubated at 37C in 5% CO2 for 72 h. CellTiter-Glo reagent (Promega) was dispensed into the wells, incubated for 5 min and luminescence was read on a ViewLux instrument (Perkin-Elmer).
Cytotoxic compounds were defined as those that yielded a curve class of -1.1, -1.2, -2.1, -2.2, -2.3, or -2.4, a maximum response of >50% and an AC50 of < 10 uM. All compounds from screening analysis were tested in Vector (empty vector control), MDR-19 (P-gp overexpressing), zebrafish abcb4 (ZF Abcb4) and abcb5 (ZF Abcb5) expression cell lines.
1. Tobie D Lee, Olivia W Lee, Kyle R Brimacombe, Lu Chen, Rajarshi Guha, Sabrina Lusvarghi, Bethilehem G Tebase, Carleen Klumpp-Thomas, Robert W Robey, Suresh V Ambudkar, Min Shen, Michael M Gottesman, Matthew D Hall. A High-Throughput Screen of a Library of Therapeutics Identifies Cytotoxic Substrates of P-glycoprotein. […]
In the case of `C=CCON=C(C[C@H]1O[C@@H]2O[C@]3(C)CC[C@@H]4[C@H](C)CC[C@@H]([C@H]1C)[C@@]24OO3)[C@H]1O[C@@H]2O[C@]3(C)CC[C@H]4[C@H](C)CC[C@@H]([C@@H]1C)[C@@]24OO3`, the Potency is reported as 187 nM (active). With `CC[C@@H](C)[C@@H]1NC(=O)[C@@H]2CCCN2C(=O)[C@@H](CC(O)CCl)OC(=O)CCNC(=O)[C@H](C)N(C)C(=O)[C@H](C(C)C)N(C)C1=O` (stereo partly drawn) (cyclo([NMeA][βAla][X1]P[aIle][NMeV])) the Potency was 1390 nM (active). In the case of `C[C@@H]1[C@@H](CC(C[C@H]2O[C@@H]3O[C@]4(C)CC[C@@H]5[C@H](C)CC[C@@H]([C@H]2C)[C@@]35OO4)C[S+](=O)([O-])c2ccc(COC(=O)N(C)C)cc2)O[C@@H]2O[C@]3(C)CC[C@H]4[C@H](C)CC[C@@H]1[C@@]24OO3` (stereo partly drawn), the Potency is reported as 264 nM (active).
